PubChem BioAssay
For some assays here: Potency and affinity values are given separately. Calls of active or inactive are those of the source. Unless noted, how the calls were made is not given here.

Tests used:
[1] = antimalarial activity against Dd2 strain (AID 2302;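 active means growth inhibition above 50% at the single 2 µM test dose, taken to imply half-maximal potency below 2 µM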;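 further: 0% = DMSO untreated growth and 100% = chloroquine plus artemisinin killed control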); conditions: P. falciparum Dd2 in RBCs, LDH growth readout, 72 h; at 2 µM; hits give high values
[2] = human hepatoma cell viability loss – ATP luminescence, cytotoxicity control for P. falciparum antimalarial project, primary screen (AID 2303;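 active means inhibition above 50%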;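 further: 0% = DMSO wells and 100% = digitonin-killed cells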); conditions: HepG2 viability, 24-48 h, at 10 µM, hits give high values
[3] = target: L-lactate dehydrogenase (Plasmodium falciparum (isolate CDC / Honduras)) (UniProt Q27743); assay: PfLDH activity inhibition – cell lysate, 3D7 strain, counter-screen for P. falciparum growth inhibition project (AID 2304);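 further: 0% = vehicle and 100% = reference inhibitor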; conditions: P. falciparum 3D7 crude extract, LDH APAD/NBT absorbance; at 2 µM; hits give high values
L-lactate dehydrogenase (Plasmodium falciparum (isolate CDC / Honduras)), sequence (Q27743 whole entry, looked up): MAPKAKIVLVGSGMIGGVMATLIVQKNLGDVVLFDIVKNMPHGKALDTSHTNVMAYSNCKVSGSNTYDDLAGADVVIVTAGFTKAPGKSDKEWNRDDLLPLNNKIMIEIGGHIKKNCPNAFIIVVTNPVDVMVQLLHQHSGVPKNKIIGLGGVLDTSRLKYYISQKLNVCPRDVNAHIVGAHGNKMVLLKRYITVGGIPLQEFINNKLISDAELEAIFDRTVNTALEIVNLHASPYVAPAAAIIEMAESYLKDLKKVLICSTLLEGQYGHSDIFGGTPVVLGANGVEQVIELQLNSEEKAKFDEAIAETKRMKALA

[4] = inhibition of 3D7 malaria parasite growth – strain 3D7 (AID 2306);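 further: 0% = DMSO wells and 100% = chloroquine plus artemisinin control wells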; conditions: P. falciparum 3D7 erythrocytic growth, LDH absorbance, 72 h; at 2 µM; hits give high values
[5] = target: Calcium-dependent protein kinase 1 (Plasmodium falciparum (isolate 3D7)) (UniProt P62344); assay: PfCDPK1 kinase inhibitors, biochemical, TCAMS library (AID 1159585; cut-off not given, nearly all actives have IC50 up to about 0.98 µM;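 further: inhibitors leave more ATP so luminescence rises with inhibition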); conditions: recombinant PfCDPK1, Kinase-Glo ATP depletion luminescence
Calcium-dependent protein kinase 1 (Plasmodium falciparum (isolate 3D7)), sequence (P62344 whole entry, looked up): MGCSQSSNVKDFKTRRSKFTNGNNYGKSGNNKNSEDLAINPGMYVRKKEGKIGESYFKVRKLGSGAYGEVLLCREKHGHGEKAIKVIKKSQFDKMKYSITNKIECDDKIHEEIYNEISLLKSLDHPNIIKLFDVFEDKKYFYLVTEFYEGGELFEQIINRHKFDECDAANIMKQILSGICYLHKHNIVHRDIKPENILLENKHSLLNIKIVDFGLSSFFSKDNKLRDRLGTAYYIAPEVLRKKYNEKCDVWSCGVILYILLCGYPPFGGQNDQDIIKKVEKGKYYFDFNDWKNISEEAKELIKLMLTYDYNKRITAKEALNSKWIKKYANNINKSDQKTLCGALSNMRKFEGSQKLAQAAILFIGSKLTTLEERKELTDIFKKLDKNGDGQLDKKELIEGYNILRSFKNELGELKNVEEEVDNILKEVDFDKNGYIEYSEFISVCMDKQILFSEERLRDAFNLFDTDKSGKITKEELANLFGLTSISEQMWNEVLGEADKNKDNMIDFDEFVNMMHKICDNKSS

[6] = target: Plasmodium falciparum protein kinase 6 (PK6, PF3D7_1337100) (UniProt Q8IDW1); assay: PfPK6 kinase inhibitors, biochemical, TCAMS library (AID 1159586); conditions: recombinant PfPK6, Kinase-Glo ATP depletion luminescence
Plasmodium falciparum protein kinase 6 (PK6, PF3D7_1337100), sequence (Q8IDW1 1-305): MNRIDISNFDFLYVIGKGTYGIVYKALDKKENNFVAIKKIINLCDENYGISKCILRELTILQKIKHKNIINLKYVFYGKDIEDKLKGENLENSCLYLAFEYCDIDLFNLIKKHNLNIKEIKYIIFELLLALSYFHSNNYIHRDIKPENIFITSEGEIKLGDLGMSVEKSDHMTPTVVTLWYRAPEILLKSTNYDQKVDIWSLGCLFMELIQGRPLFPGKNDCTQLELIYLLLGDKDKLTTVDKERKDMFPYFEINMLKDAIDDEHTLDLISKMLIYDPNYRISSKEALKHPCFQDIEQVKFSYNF

[7] = target: Protein kinase 7 (PK7), Plasmodium falciparum 3D7 (PF3D7_0213400) (UniProt Q7YTF7); assay: inhibition of Plasmodium PK7 catalytic activity – biochemical, TCAMS antimalarial set, Kinase-Glo luminescence (AID 1159587); conditions: recombinant PfPK7, Kinase-Glo ATP depletion luminescence
Protein kinase 7 (PK7), Plasmodium falciparum 3D7 (PF3D7_0213400), sequence (Q7YTF7 1-343): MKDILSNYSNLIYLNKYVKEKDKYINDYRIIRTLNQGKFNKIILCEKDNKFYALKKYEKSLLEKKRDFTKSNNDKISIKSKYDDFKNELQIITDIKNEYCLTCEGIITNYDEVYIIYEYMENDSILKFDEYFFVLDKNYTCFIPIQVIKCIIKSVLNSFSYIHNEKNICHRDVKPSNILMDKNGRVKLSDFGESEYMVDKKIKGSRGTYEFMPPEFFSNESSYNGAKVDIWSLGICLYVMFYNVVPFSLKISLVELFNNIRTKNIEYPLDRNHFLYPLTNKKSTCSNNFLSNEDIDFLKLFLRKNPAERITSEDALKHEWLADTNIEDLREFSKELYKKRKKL

[8] = target: Calcium-dependent protein kinase 4 (Plasmodium falciparum (isolate 3D7)) (UniProt Q8IBS5); assay: PfCDPK4 kinase inhibitors, biochemical, TCAMS library (AID 1159588; cut-off not given, nearly all actives have IC50 up to about 0.91 µM); conditions: recombinant PfCDPK4, Kinase-Glo ATP depletion luminescence
Calcium-dependent protein kinase 4 (Plasmodium falciparum (isolate 3D7)), sequence (Q8IBS5 whole entry, looked up): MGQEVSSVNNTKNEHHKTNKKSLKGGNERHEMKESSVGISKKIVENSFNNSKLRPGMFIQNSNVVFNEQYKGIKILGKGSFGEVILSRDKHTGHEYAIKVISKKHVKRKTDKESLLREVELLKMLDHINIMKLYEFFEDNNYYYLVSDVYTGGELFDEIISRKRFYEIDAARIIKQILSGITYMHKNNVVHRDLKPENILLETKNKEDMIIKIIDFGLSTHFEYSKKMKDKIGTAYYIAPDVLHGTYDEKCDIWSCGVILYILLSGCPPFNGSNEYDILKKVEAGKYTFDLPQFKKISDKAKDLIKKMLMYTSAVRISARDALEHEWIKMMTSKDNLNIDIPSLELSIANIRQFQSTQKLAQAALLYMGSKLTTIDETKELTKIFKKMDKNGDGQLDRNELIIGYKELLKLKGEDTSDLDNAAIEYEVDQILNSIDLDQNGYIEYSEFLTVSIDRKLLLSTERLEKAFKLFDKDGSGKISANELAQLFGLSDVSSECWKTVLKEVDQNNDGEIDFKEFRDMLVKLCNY

CC1(C)CN(CCC2CCC(NC(=O)/C=C/c3ccccc3F)CC2)Cc2ccc(C#N)cc21 (stereo not given)
active: growth inhibition [1] 82% | growth inhibition [4] 89%
inactive: inhibition [2] -1% | inhibition [3] -3% | outcome [5] | outcome [6] | outcome [7] | outcome [8]

Cn1cc(C2CCN(CCCCCNC(=O)/C=C/c3ccc(Cl)c(Cl)c3)CC2)c2cc(O)ccc21
inactive: growth inhibition [1] -2% | inhibition [2] 11% | inhibition [3] -2% | outcome [5] | outcome [6] | outcome [7] | outcome [8]
active: growth inhibition [4] 94%

CCOc1ccc(-c2nc(NC(=O)COc3ccc(OC)cc3)sc2C)cc1
inactive: inhibition [2] 0% | inhibition [3] -9% | outcome [5] | outcome [6] | outcome [7] | outcome [8]
active: growth inhibition [1] 87% | growth inhibition [4] 99%

O=C(NC1CCN(c2ccnc3cc(Cl)ccc23)C1)c1ccc(C(F)(F)F)cc1 (stereo not given)
active: growth inhibition [1] 57% | growth inhibition [4] 101%
inactive: inhibition [2] 37% | inhibition [3] 4% | outcome [5] | outcome [6] | outcome [7] | outcome [8]

O=C(NCC1CCN(Cc2cccc(C(F)(F)F)c2)C1)c1cc(-c2cccc(Cl)c2)cs1 (stereo not given)
active: growth inhibition [4] 93%
inactive: growth inhibition [1] 14% | inhibition [2] 15% | inhibition [3] -5% | outcome [5] | outcome [6] | outcome [7] | outcome [8]

CCC[C@@H]([C@@H](CC1CCCCC1)C(=O)N[C@@H](CCCCNS(C)(=O)=O)C(=O)Nc1nccs1)N(O)C=O
inactive: inhibition [2] -13% | inhibition [3] -1% | outcome [5] | outcome [6] | outcome [7] | outcome [8]
active: growth inhibition [1] 74% | growth inhibition [4] 101%

OCC1CCN(Cc2ccc(-c3cccc(-c4nc5ccc(F)cc5[nH]4)c3)cc2)CC1
active: growth inhibition [4] 100%
inactive: growth inhibition [1] 25% | inhibition [2] 14% | inhibition [3] -3% | outcome [5] | outcome [6] | outcome [7] | outcome [8]

CC1CN(C(=O)c2sc3ccccc3c2Cl)CC(C)O1 (stereo not given)
active: growth inhibition [1] 98% | growth inhibition [4] 101%
inactive: inhibition [2] -5% | inhibition [3] 3% | outcome [5] | outcome [6] | outcome [7] | outcome [8]

Cc1cc2c(NC(=O)NC3CCN(CCc4ccccc4Cl)CC3)cccc2cn1
inactive: growth inhibition [1] 46% | inhibition [2] 13% | inhibition [3] 0% | outcome [5] | outcome [6] | outcome [7] | outcome [8]
active: growth inhibition [4] 102%

C[C@@H](Oc1cc(-n2cnc3cc(SCCN4CCN(C)CC4)ccc32)sc1C(N)=O)c1ccccc1Cl
active: growth inhibition [1] 65% | growth inhibition [4] 90%
inactive: inhibition [2] 46% | inhibition [3] -1% | outcome [5] | outcome [6] | outcome [7] | outcome [8]

O=C(Nc1cccc(C(F)(F)F)c1)c1cccc(S(=O)(=O)NC2CCN(CC3CCCCC3)C2)c1 (stereo not given)
inactive: growth inhibition [1] 45% | inhibition [2] 37% | inhibition [3] -1% | outcome [5] | outcome [6] | outcome [7] | outcome [8]
active: growth inhibition [4] 101%

CCOc1ccc(OCCCON2C(N)=NC(N)=NC2(C)C)cc1
active: growth inhibition [1] 94% | inhibition [2] 63% | growth inhibition [4] 97%
inactive: inhibition [3] -9% | outcome [5] | outcome [6] | outcome [7] | outcome [8]

CCCCCc1cc(OCCN(C)C)cc2c1C(=O)CC(C)(C)O2
inactive: growth inhibition [1] -2% | inhibition [2] 5% | inhibition [3] 6% | outcome [5] | outcome [6] | outcome [7] | outcome [8]
active: growth inhibition [4] 98%

O=C(Cn1c(SCc2cccc(F)c2F)cc(=O)c2ccccc21)N(CCn1ccnc1)Cc1ccc(-c2ccc(C(F)(F)F)cc2)cc1
active: growth inhibition [1] 94% | growth inhibition [4] 100%
inactive: inhibition [2] 20% | inhibition [3] -2% | outcome [5] | outcome [6] | outcome [7] | outcome [8]

COc1ccccc1N1CCN(CCCCNC(=O)c2ccc(NC(=O)c3cc(Cl)cc(Cl)c3)cc2)CC1
inactive: inhibition [2] 9% | inhibition [3] 2% | outcome [5] | outcome [6] | outcome [7] | outcome [8]
active: growth inhibition [1] 75% | growth inhibition [4] 101%

O=C(Nc1ccc(-n2ccc(C(F)(F)F)n2)cc1)c1cccs1
active: growth inhibition [1] 67% | growth inhibition [4] 89%
inactive: inhibition [2] 6% | inhibition [3] -6% | outcome [5] | outcome [6] | outcome [7] | outcome [8]

CCNc1cc(C(=O)N[C@@H](Cc2ccccc2)[C@H](O)CNC2(C)CCCCC2)cc(N2CCCCS2(=O)=O)c1
active: growth inhibition [1] 98% | growth inhibition [4] 100%
inactive: inhibition [2] 13% | inhibition [3] 2% | outcome [5] | outcome [6] | outcome [7] | outcome [8]

CSc1ccc(CN2CCC(NC(=O)c3ccc(-c4ccc(N(C)C)cc4)s3)CC2)cc1
active: growth inhibition [4] 86%
inactive: growth inhibition [1] 26% | inhibition [2] 30% | inhibition [3] -2% | outcome [5] | outcome [6] | outcome [7] | outcome [8]

COc1cc2nc(NCCCN3CCCCC3)nc(NCc3ccccc3)c2cc1OC
inactive: growth inhibition [1] 3% | inhibition [2] 12% | inhibition [3] 1% | outcome [5] | outcome [6] | outcome [7] | outcome [8]
active: growth inhibition [4] 102%

CCCN1CCc2c(sc3nc(SCC(=O)Nc4ccc(C)cc4)n(-c4ccc(C)cc4)c(=O)c23)C1
inactive: inhibition [2] 0% | inhibition [3] -5% | outcome [5] | outcome [6] | outcome [7] | outcome [8]
active: growth inhibition [1] 71% | growth inhibition [4] 92%

CCCc1cc(NC2CCN(C)CC2)nc(Nc2cccc(OC)c2)n1
inactive: growth inhibition [1] 28% | inhibition [2] 31% | inhibition [3] -3% | outcome [5] | outcome [6] | outcome [7] | outcome [8]
active: growth inhibition [4] 100%

Cc1cc(NC(=O)Nc2ccc(C(C)(C)C)cc2)c2ccccc2n1
active: growth inhibition [1] 57% | growth inhibition [4] 101%
inactive: inhibition [2] -3% | inhibition [3] 5% | outcome [5] | outcome [6] | outcome [7] | outcome [8]

c1ccc(CNc2cc(-c3ccccn3)nc(-c3ccccn3)n2)cc1
inactive: inhibition [3] -2% | outcome [5] | outcome [6] | outcome [7] | outcome [8]
active: growth inhibition [1] 89% | inhibition [2] 88% | growth inhibition [4] 84%

Cc1cc(=O)c(-c2ccc(OCCSc3ccc(C(F)(F)F)cn3)cc2)c(C)[nH]1
active: growth inhibition [1] 96% | growth inhibition [4] 97%
inactive: inhibition [2] 2% | inhibition [3] 7% | outcome [5] | outcome [6] | outcome [7] | outcome [8]

COc1ccc(-c2cnc(N)c(-c3ccc(C(N)=O)cc3)c2)cc1OC
active: growth inhibition [1] 98% | growth inhibition [4] 96%
inactive: inhibition [2] 11% | inhibition [3] 4% | outcome [5] | outcome [6] | outcome [7] | outcome [8]

COc1ccc(S(=O)(=O)NC2CCN(c3ccc(C(F)(F)F)cc3NC(=O)OCC(C)C)CC2)cc1
active: growth inhibition [4] 85%
inactive: growth inhibition [1] 13% | inhibition [2] 19% | inhibition [3] 3% | outcome [5] | outcome [6] | outcome [7] | outcome [8]

COc1cccc(NC(=O)CSc2nc(-c3ccccc3Cl)ns2)c1
inactive: inhibition [2] 7% | inhibition [3] 2% | outcome [5] | outcome [6] | outcome [7] | outcome [8]
active: growth inhibition [1] 100% | growth inhibition [4] 99%

Cc1cccc(C(=O)Nc2ccc(N3CCCN(Cc4cccc(O)c4)CC3)cc2)c1
inactive: growth inhibition [1] 44% | inhibition [2] 2% | inhibition [3] -3% | outcome [5] | outcome [6] | outcome [7] | outcome [8]
active: growth inhibition [4] 92%

CC1CN(c2cc(=O)n(Cc3cccc(NC(=O)Nc4ccc(-c5ccccc5)cc4)c3)cn2)CC(C)N1 (stereo not given)
inactive: inhibition [2] 2% | inhibition [3] -2% | outcome [5] | outcome [6] | outcome [7] | outcome [8]
active: growth inhibition [1] 63% | growth inhibition [4] 101%

Cc1cccn2c(=O)c3cc(C(=O)NCCN4CCOCC4)c(=N)n(CCc4ccccc4)c3nc12
active: growth inhibition [1] 85% | growth inhibition [4] 100%
inactive: inhibition [2] 13% | inhibition [3] 1% | outcome [5] | outcome [6] | outcome [7] | outcome [8]

O=C(/C=C/c1cccc2ccccc12)NCCCCCN1CCC(c2c[nH]c3ccccc23)CC1
active: inhibition [2] 55% | growth inhibition [4] 92%
inactive: growth inhibition [1] 6% | inhibition [3] -1% | outcome [5] | outcome [6] | outcome [7] | outcome [8]

C[C@@]12C[C@@H](Nc3nc(NCCc4ccc(O)cc4)nc(N4CCNCC4)n3)C[C@@H](C1)c1cccc(Cl)c1O2
inactive: growth inhibition [1] 47% | inhibition [3] 4% | outcome [5] | outcome [6] | outcome [7] | outcome [8]
active: inhibition [2] 92% | growth inhibition [4] 101%

N#Cc1c(N2CCCCCC2)nc(N)c2c(N)nc3c(c12)CC(=O)N3c1ccc(F)cc1
inactive: inhibition [2] -7% | inhibition [3] -1% | outcome [5] | outcome [6] | outcome [7] | outcome [8]
active: growth inhibition [1] 91% | growth inhibition [4] 97%

CC[C@H](C)CNC(=O)c1cncc(-c2ccc(CNCCOc3ccccc3)cc2)c1
inactive: growth inhibition [1] 0% | inhibition [2] 7% | inhibition [3] 3% | outcome [5] | outcome [6] | outcome [7] | outcome [8]
active: growth inhibition [4] 90%

CN1CCN(CCCN(Cc2ccc(-c3ccc(CNCc4ccc5c(c4)OCO5)cc3)cc2)C(=O)Nc2ccccc2)CC1
inactive: inhibition [2] 36% | inhibition [3] -3% | outcome [5] | outcome [6] | outcome [7] | outcome [8]
active: growth inhibition [1] 77% | growth inhibition [4] 94%

COc1cc(CNC(=S)NN=C(C)c2ccccn2)cc(OC)c1OC
inactive: inhibition [2] 45% | inhibition [3] -4% | outcome [5] | outcome [6] | outcome [7] | outcome [8]
active: growth inhibition [1] 92% | growth inhibition [4] 99%

CC(C)Nc1nc(NCCc2cnc[nH]2)nc(Nc2ccc(Oc3ccccc3)cc2)n1
active: growth inhibition [4] 95%
inactive: growth inhibition [1] 9% | inhibition [2] -3% | inhibition [3] 1% | outcome [5] | outcome [6] | outcome [7] | outcome [8]

Cc1ccc(Cl)cc1N1CCN(CCCNC(=O)C2CCN(c3nc4ccccc4[nH]3)CC2)CC1
active: growth inhibition [4] 88%
inactive: growth inhibition [1] -3% | inhibition [2] 41% | inhibition [3] -1% | outcome [5] | outcome [6] | outcome [7] | outcome [8]

COc1ccccc1-n1ccnc1SCC(=O)Nc1cc(C(F)(F)F)ccc1Cl
inactive: inhibition [2] -2% | inhibition [3] 2% | outcome [5] | outcome [6] | outcome [7] | outcome [8]
active: growth inhibition [1] 97% | growth inhibition [4] 97%

COc1ccc2nccc([C@@H](O)CN3CCC(NCc4ccc5c(c4)N(C)C(=O)CO5)CC3)c2c1
active: growth inhibition [1] 95% | growth inhibition [4] 101%
inactive: inhibition [2] -3% | inhibition [3] 6% | outcome [5] | outcome [6] | outcome [7] | outcome [8]
